About 83,000 compounds went through this panel and 20% of them were active in at least one assay; those are over-represented in the sample as a whole.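 Growth was measured after 48 h exposure to one concentration of compound in 96-well plates. Values under 10 count as active.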 Unmarked numbers belong to inactive results. The source made the active and inactive calls.
How the values were obtained:
Assay in all cases: NCI-60 one-dose screen, 48 h (100 = growth as untreated, 0 = no growth, -100 = all killed)
Conditions in all cases: 10 µM unless noted
[1] = system: NCI-H23 lung
[2] = system: NCI-H226 lung
[3] = system: NCI-H322M lung
[4] = system: HOP-62 NSCLC
[5] = system: NCI-H460 lung
[6] = system: HOP-92 NSCLC
[7] = system: NCI-H522 lung
[8] = system: A549/ATCC NSCLC
[9] = system: 786-0 renal
[10] = system: COLO 205 colon

| SMILES | growth [1] | growth [2] | growth [3] | growth [4] | growth [5] | growth [6] | growth [7] | growth [8] | growth [9] | growth [10] |
| --- | --- | --- | --- | --- | --- | --- | --- | --- | --- | --- |
| NC(=O)c1c(NC(=O)c2ccc(Cl)cc2)sc2c1CCC(=O)C2 | 51.6% | 97.8% | 94% | 106% | 100% | 77.4% | 7.79% (active) | 98.5% | 94.3% | 75.9% |
| O=S(=O)(c1ccccc1)N1CCCN(c2nc(-c3ccccc3)nc3nc(-c4ccccc4)oc23)CC1 | 107% | 109% | 96% | 104% | 110% | 105% | 98.5% | 105% | 102% | 116% |
| CCN(CC)c1ccc(/C=N/NC(=O)c2ccc(Nc3ccnc(C(F)(F)F)c3)cc2)c(O)c1 | 31% | -3.5% (active) | 15.3% | 25.6% | -4.66% (active) | 42.4% | 49.7% | 33.4% | -16.2% (active) | -18% (active) |
| COc1ncc2cc1NS(=O)(=O)c1cccc(c1)C(=O)NCC1=CC=C(S1)c1ncnc3c1SC2=C3C | 10.6% | -30.4% (active) | -65.4% (active) | 4.4% (active) | 2.61% (active) | -17.5% (active) | 4.2% (active) | 1.4% (active) | -23.8% (active) | -35.5% (active) |
| CC(C)=CC(=O)N[C@@H]1CC2CCC3C(CC[C@@]4(C)C3CC[C@@H]4C(C)N(C)C)[C@@]2(C)C[C@@H]1O (stereo not given in full) | 43.8% | 89.1% | 104% | 56.4% | 32.1% | 40.6% | 83% | 74.5% | 58.5% | 14.8% |
| NNC(=S)N/N=C/c1ccccn1 | 30.9% | 34.3% | 46.2% | 13% | 9.74% (active) | 21% | -14.3% (active) | 46.9% | 24.4% | 15% |
| COc1ccc(C2CC(c3ccc4c(c3)OCO4)=Nc3c(N)ncnc3N2)cc1 (stereo not given) | 107% | 100% | 95.4% | 88.6% | 111% | 62.4% | 108% | 104% | 102% | 100% |
| S=c1[nH]c2cc(Cl)ccc2o1 | 104% | 104% | 107% | 102% | 100% | 82.6% | 102% | 118% | 92.7% | 110% |
| COc1cc(-c2cc(-c3ccc(Nc4ncnc5cc(Cl)ccc45)cc3)nc(N3CCN(C)CC3)n2)cc(OC)c1OC | 108% | 50.5% | 104% | 94.4% | 100% | 77.7% | 85.8% | 89.2% | 45.2% | 90.6% |
| O=C(CCl)Nc1ccc2c(Nc3cc(O)ccc3Cl)ncnc2c1 | -74% (active) | -35% (active) | 5.63% (active) | -63.5% (active) | -54.8% (active) | -85% (active) | -65.8% (active) | -56.9% (active) | -89.8% (active) | -51.9% (active) |
| O=C1/C(=C/c2cccc([N+](=O)[O-])c2)COc2ccc(O)cc21 | 89.3% | 111% | 89.8% | 88.2% | 92.4% | 110% | 8.12% (active) | 89.2% | 14.7% | 64.6% |
| CC[C@@H](c1ccc2cc(OC)ccc2c1)C(C)(C)C(=O)F | 93.4% | 103% | 124% | 90.8% | 106% | 95.1% | 104% | 92.5% | 109% | 90.2% |
| CCCCCCCCn1ccc2cc(NC(=O)Cn3cc(CN4CCCCCC4)nn3)ccc21 | 52.3% | 38.6% | 26.7% | 55.7% | -58.7% (active) | 24% | 52.4% | 50.6% | -71.9% (active) | -70.1% (active) |
| CCCCCCCC/C=C\CCCCCCCCOc1ccccc1CC(=O)NCC[N+]1(C)CCCCC1 | 58.9% | 67.1% | 96.5% | 75.9% | 50.4% | 48.1% | 38% | 66.3% | 96.8% | 23% |
| CS(=O)(=O)Nc1cc(-c2ccc3ncnc(Nc4ccc5c(cnn5Cc5cccnc5)c4)c3c2)cnc1Cl | 55.8% | 76.4% | 68.7% | 51.2% | 79.8% | -10% (active) | 44.2% | 83.7% | 62.9% | 68.3% |
| O=C1N[C@@H]2[C@@H](O)[C@@H](O)[C@H](O)C[C@H]2c2cc3c(c(O)c21)OCCO3 | -40.9% (active) | -11.3% (active) | -24.3% (active) | -26.5% (active) | 1.26% (active) | -20.1% (active) | -36.1% (active) | -14.3% (active) | -1.5% (active) | -49% (active) |
| c1ccc(CNc2ccc3nc(CCC4CCCCC4)[nH]c3c2)cc1 | 68.2% | 71.4% | 86.7% | 80.1% | 78.1% | 44.7% | 58.3% | 72.5% | 62.2% | 1.16% (active) |
| COc1ccc(NC(=O)c2ccc(C(=O)Nc3ccc(OC)cc3OC)cc2)c(OC)c1 | 75.3% | 71.5% | 91.3% | 33.6% | 95.9% | -19.3% (active) | 76.4% | 85% | 51.2% | 115% |
| CC(C)(C)c1cc(C=Nc2cccc(C(F)(F)F)c2)c(O)c(C(C)(C)C)c1 | 88.5% | 91.4% | 95.3% | 95.7% | 107% | 90.9% | 73.5% | 84.1% | 107% | 119% |
| O[C@@H](c1cc(C(F)(F)F)nc2c(C(F)(F)F)cccc12)[C@H]1CCCCN1 | 81.5% | 94.6% | 71.5% | 56.1% | 35.6% | 12.3% | 40% | 66% | 46.3% | 67.9% |
| C=CC(C)(O)CC/C=C(\CO)C(=O)OC1C(C)OC(O[C@](C)(C=C)CC/C=C(\CO)C(=O)O[C@H]2C[C@@]3(C(=O)OC4OC(CO)C(O)C(O)C4OC4OC(C)C(OC5OC(CO)C(O)C5O)C(OC5OC(CO)C(O)C(O)C5O)C4O)C(CC2(C)C)C2=CCC4[C@@]5(C)CC[C@H](OC6OC(COC7OC(C)C(O)C(O)C7OC7OCC(O)C(O)C7O)C(O)C(O)C6NC(C)=O)C(C)(C)C5CC[C@@]4(C)[C@]2(C)C[C@H]3O)C(O)C1O (stereo not given in full) | 11.9% | 2.06% (active) | -78.4% (active) | -66.9% (active) | 57.8% | -46.2% (active) | -58.8% (active) | -37.5% (active) | -77.5% (active) | -69.3% (active) |
| O=c1ccc2nc(C(F)(F)F)nn(-c3ccccc3)c-2c1 | 67.7% | 77.7% | 99.8% | 69% | 97.3% | 35.2% | -56% (active) | 93% | 22.2% | -70.7% (active) |
| Cc1[nH]c(C(=O)Nc2ccc(C(N)=O)cc2NC(C)C)c(Cl)c1Cl | 85.8% | 91.6% | 98.7% | 104% | 93.1% | 72.7% | 79.3% | 85.5% | 91.1% | 122% |
| O=C1NC(=O)c2c1c1c3ccccc3[nH]c1c1oc3ccc(F)cc3c21 | 61.9% | 54% | 50.7% | 64.8% | 52.9% | 70.1% | 50.4% | 86% | 90.3% | 79.4% |
| CCOC(=O)c1c(NC(=O)CSc2n[nH]c3nc4ccccc4n23)sc(CC)c1C | 98.6% | 86.7% | 107% | 108% | 106% | 63.6% | 87% | 102% | 98.4% | 114% |
| Cn1cc(-c2nn3cc(-c4ccccc4)nc3s2)c2ccccc21 | 79.2% | 69.5% | 71% | 61.4% | 79.9% | 71.9% | 38.9% | 66.1% | 99.4% | 73.7% |
| O=C1NC(=C(Cl)Cl)/C(=N/S(=O)(=O)NCCc2c[nH]c3ccccc23)N1 | 97.4% | 86% | 27.7% | 56.9% | 66.8% | 39% | 17.2% | 99.3% | 66.5% | 110% |
